# Compounds with a hit are over-represented: about 3.8% of the library has one in this group of screens.
# CR mimetic SO: reduction of superoxide in aged yeast, primary screen, HTS; S. cerevisiae aged cells, superoxide DHE fluorescence; hits give low values; superoxide response (% of plate mean), % at 10 µM; AID 2690, 2010; 0.18% of 330,000 active;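 active = superoxide response under a set limit, about three screen SD below normal, cut at about 65% in these data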;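 also: yeast aged for seven days with compound at 30 °C before DHE staining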
# NLRP3 yeast inh: NALP3 inflammasome inhibitors in reconstituted yeast, primary screen, luminescence, uHTS. Yeast reconstituted NLRP3/ASC/caspase-1, beta-gal luminescence, 24 h. inhibition, % at 10 µM. 0.39% of 330,000 active. AID 2825, 2010;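 active = inhibition of 50% or more; inactive = inhibition below 50%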
# TIM10 inh: growth inhibitors of isogenic TIM10 control yeast, primary screen, counter-screen for tim10-1 yeast inhibitor project, luminescence, uHTS; S. cerevisiae TIM10 strain growth, BacTiter-Glo luminescence, 24 h; inhibition, % at 10 µM; 1.4% of 330,000 active;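 active = inhibition of 40% or more at the single tested concentration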;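 also: wild-type TIM10 isogenic control strain grown at permissive 25 °C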
# tim10-1 inh: growth inhibitors of tim10-1 mutant yeast, primary screen, luminescence, uHTS. S. cerevisiae tim10-1 ts strain growth, BacTiter-Glo, 24 h. inhibition, % at 20 µM. 2.2% of 330,000 active. AID 463190, 2010;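 active = inhibition of at least 40%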;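 also: mutant grown at 25 °C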
# tim23-1 inh: growth inhibitors of tim23-1 mutant yeast, primary screen, luminescence, uHTS; inhibition, % at 20 µM; 1.3% of 330,000 active; S. cerevisiae tim23-1 growth, BacTiter-Glo luminescence, 24 h;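 active = growth inhibition of the mutant yeast at or above 50%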;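 also: temperature-sensitive mutant grown at 25 °C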
# tim10-1 conf: growth inhibitors of tim10-1 mutant yeast, confirmation, single concentration, luminescence, S. cerevisiae | 56% of 7,400 active | AID 463213, 2010 | S. cerevisiae tim10-1 ts strain growth, BacTiter-Glo, 24 h | inhibition, % at 20 µM | shares compounds with tim10-1 inh;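 active = inhibition of yeast growth at or above a set limit in either of two repeat tests at 20 µM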;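 also: tim10-1 mutant grown at permissive 25 °C to find synthetic lethal compounds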
# tim10 confirm: growth inhibitors of wild-type TIM10 yeast, confirmation, counter-screen for tim10-1 synthetic lethality project, single concentration, luminescence, S. cerevisiae; shares compounds with TIM10 inh; S. cerevisiae tim10 strain growth, BacTiter-Glo luminescence, 24 h; inhibition, % at 10 µM; 63% of 4,600 active;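 active = inhibition of yeast growth at or above a set limit in either of two replicates at 10 µM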; also: this counterscreen used the strain with wild-type TIM10
# Hits are given with their value; . = inactive; / = no result shown.
SMILES,CR mimetic SO,NLRP3 yeast inh,TIM10 inh,tim10-1 inh,tim23-1 inh,tim10-1 conf,tim10 confirm
O=C(OCCNc1ncc(C(F)(F)F)cc1Cl)c1ccc(S(=O)(=O)N2CCOCC2)cc1,.,.,.,.,.,/,/
COc1ccc(N/C(=C2\CCCC2=O)C2CCCCC2)cc1,.,.,.,.,.,/,/
CN1C(=O)C2(c3ccccc31)N(C)CC(c1ccccc1)C21SC(=S)N(Cc2ccco2)C1=O (configuration not stated),.,.,.,.,.,/,/
Cc1ccc2nc(NC(=O)c3ccc(Cn4cc(Cl)cn4)o3)sc2c1,.,.,50.5,46.0,.,.,33.3
Cc1cccc(NC(=O)c2ccc([N+](=O)[O-])s2)c1C,.,.,60.7,65.8,.,55.2,53.0
COc1cc2c(cc1OC)C(c1ccc(-c3ccccc3Cl)o1)=NCC2,.,.,45.6,46.0,.,40.4,47.3
COc1cc2c(cc1OC)C(C)=NCC2,.,.,.,.,.,/,/
Cc1ccc(COc2ccccc2C(=S)N2CCCC2)cc1,.,.,41.6,40.3,.,.,.
COc1cc2c(cc1OC)C(c1ccc(-c3ccc(Cl)cc3Cl)o1)=NCC2,.,.,47.6,51.1,.,.,35.6
CCCOC(=O)c1ccc(Oc2cn[nH]c2-c2ccc(OCC)cc2O)cc1,.,.,.,.,.,/,/
COc1ccc(-c2cc(C3CCN(c4ccc(C(C)=O)cc4[N+](=O)[O-])CC3)[nH]n2)cc1,.,.,.,.,.,/,/
Cc1cccc(C)c1NC(=O)c1ccc([N+](=O)[O-])s1,.,.,58.9,66.1,.,54.2,52.8
O=C(Nc1ccccc1N1CCOCC1)c1ccc([N+](=O)[O-])s1,.,.,61.4,65.7,.,71.6,84.1
Cc1ccnc(NC(=O)c2ccc([N+](=O)[O-])s2)c1,.,.,69.0,75.3,.,71.7,79.9
COc1ccc(S(=O)(=O)Nc2c(C(=O)O)[nH]c3ccc(OC)cc23)c(OC)c1,.,.,.,.,.,/,/
CCN(CC)c1ccc(/C=N/NC(=S)NCc2ccc(OC)cc2)cc1,.,.,44.5,44.9,.,.,42.3
O=c1[nH]nc(-c2ccc(NCCO)c([N+](=O)[O-])c2)c2ccccc12,.,.,.,.,.,/,/
Cc1ccc2c(=O)n3c(nc2c1)C(Cc1ccccc1)NC(=O)c1ccc(Cl)cc1-3 (configuration not stated),.,.,.,.,.,/,/
O=C1c2ccccc2C(=O)N1c1cccc(-c2nc3ccccc3o2)c1,.,.,.,.,.,/,/
Cc1ccc(NC(=O)CC2SC(=O)N(c3ccccc3)C2=O)cc1 (configuration not stated),.,.,41.1,49.0,.,41.5,.
O=C(CS(=O)c1ccccc1[N+](=O)[O-])Oc1ccc(Br)cc1 (configuration not stated),.,.,51.1,81.1,.,64.2,54.5
CC1CCCCC1NC(=O)CCS(=O)(=O)c1cc2c(cc1Cl)NC(=O)CO2 (configuration not stated),.,.,.,.,.,/,/
O=C(c1ccco1)N1CCN(C(=S)Nc2cccc([N+](=O)[O-])c2)CC1,.,.,.,.,.,/,/
C=C(C)COc1ccc2c(CC)cc(=O)oc2c1C,.,.,.,.,.,/,/
Cc1cc(C)c(S(=O)(=O)c2ccc(Cl)cc2C)c(Cl)n1,.,.,.,.,.,/,/
O=S(=O)(c1cccc(Cl)c1)N1CCN(S(=O)(=O)c2ccc3c(c2)OCCO3)CC1,.,.,.,.,.,/,/
COc1ccc(-c2cc(=O)oc3c(C)c(OCC(=O)NCCCn4ccnc4)ccc23)cc1,.,.,.,.,.,/,/
COc1cc2c(cc1OC)C(c1ccc(-c3cc(Cl)ccc3Cl)o1)=NCC2,.,.,45.1,45.8,.,43.5,45.5
Cn1c(CCNS(=O)(=O)c2ccccc2)nnc1SCc1cccnc1,.,.,.,.,.,/,/
COc1cccc(N2C(C(C)=O)=NN(c3ccccc3)C2c2ccc(N3CCOCC3)cc2)c1 (configuration not stated),.,.,42.2,47.9,.,31.7,.

# Compound activity as filed in PubChem BioAssay.
